PubChem BioAssay (Tox21)
Where “and” joins values, the source holds several entries; their conditions need not be identical. Equal entries are not always repeated. Values without a mark were called inactive. Inconclusive results are not listed. A call without a number means that no potency is given here. Calls of active or inactive are those of the source. Unless noted, calls come from the whole dose curve; as a rule, active = well fitted curve in the direction sought with a large enough effect in the repeat runs; inconclusive = weak or mixed curves; inactive = no such curve, though single readings can be large; an effect the other way counts as inactive or inconclusive.

Assays:
[1] = biological target: Luciferin 4-monooxygenase (Photinus pyralis) (UniProt P08659); experiment: qHTS assay to identify small molecule inhibitors of firefly luciferase (AID 1224835); note: nearly all actives have a fitted effect of over 25% in size; note: potency is the fitted concentration of half-maximal effect
In short: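 Quantitative HTS format; KM concentrations of both substrates. Purified P. pyralis FLuc activity quantified from luminescence images.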

[2] = qHTS assay to identify small molecule agonists of the constitutive androstane receptor (CAR) signaling pathway - cell viability counter screen (AID 1224836); note: nearly all actives have a fitted effect of over 45% in size; note: potency is the fitted concentration of half-maximal effect
In short: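 Viability read-out: CellTiter-Fluor fluorescence after 23 h compound exposure at 37 C/5% CO2 in double-stable HepG2-CYP2B6-hCAR cells, with PK11195 present at 0.75 uM final; compounds tested in 15-point titration.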

[3] = qHTS assay to identify small molecule antagonists of the constitutive androstane receptor (CAR) signaling pathway - cell viability counter screen (AID 1224837); note: nearly all actives have a fitted effect of over 45% in size; note: potency is the fitted concentration of half-maximal effect
In short: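 Read-out: CellTiter-Fluor fluorescence after 23 hr at 37 C/5% CO2. Cells: HepG2 double-stable for hCAR and CYP2B6-2.2kb. Compounds tested at 15 concentrations in the presence of CITCO, final concentration 50 nM.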

[4] = biological target: Nuclear receptor subfamily 1 group I member 3 (Homo sapiens) (UniProt Q14994); experiment: qHTS assay to identify small molecule antagonists of the constitutive androstane receptor (CAR) signaling pathway (AID 1224838);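 note: HepG2 cells stably expressing hCAR with CYP2B6 luciferase reporter stimulated by CITCO; nearly all actives have a fitted effect of over 40% in size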; note: potency is the fitted concentration of half-maximal effect
In short: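 Read-out: ONE-Glo luciferase luminescence after 30 min at room temperature. HepG2-CYP2B6-hCAR double-stable cells, compounds in 15-point titration plus 50 nM CITCO final, 24 h at 37 C/5% CO2.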

[5] = biological target: Nuclear receptor subfamily 1 group I member 3 (Homo sapiens) (UniProt Q14994); experiment: qHTS assay to identify small molecule agonists of the constitutive androstane receptor (CAR) signaling pathway (AID 1224839); note: nearly all actives have a fitted effect of over 15% in size; note: potency is the fitted concentration of half-maximal effect;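 for activation: HepG2 cells stably carrying human CAR and a CYP2B6 luciferase reporter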
In short: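 Luminescence read-out (ONE-Glo, 30 min, room temperature) from double-stable HepG2-CYP2B6-hCAR cells exposed 24 h to 15-point compound series in presence of 0.75 uM PK11195 final.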

[6] = biological target: Thyrotropin receptor (Homo sapiens) (UniProt P16473); experiment: qHTS assay to identify small molecule agonists of the thyroid stimulating hormone receptor (TSHR) signaling pathway (AID 1224843; calls by dose curve; note: nearly all actives have a fitted effect of over 45% in size; note: potency is the fitted concentration of half-maximal effect)
In short: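 Compounds are titrated over 15 concentrations, in triplicate, onto TSHR-HEK293 cells seeded at 800/well. Plates sit 30 min at room temperature before cAMP-d2 and anti-cAMP cryptate are added; signal is read after a further hour.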

[7] = qHTS assay to identify small molecule agonists of the hypoxia (HIF-1) signaling pathway - cell viability counter screen (AID 1224844; calls by dose curve; note: nearly all actives have a fitted effect of over 50% in size; note: potency is the fitted concentration of half-maximal effect)
In short: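 CellTiter-Glo luminescence read-out, 30 min RT, taken in the same wells as the beta-lactamase HRE reporter assay; HRE-bla ME-180 cells, 0.5% dialyzed FBS, 17 hr compound treatment at 37C, 5% CO2.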

[8] = qHTS assay to identify small molecule agonists of H2AX (AID 1224845; active = well fitted activation curve with a large enough effect in the signal ratio in the repeat runs, not every such curve was filed as active; the % refers to the signal ratio; note: potency is the fitted concentration of half-maximal effect)
In short: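 Wild-type CHO-K1 cells plated overnight, then exposed 3 hr at 37C to compounds at 15 concentrations (0.76% DMSO). Lysed, then HTRF anti-pH2AX(S139)-cryptate/anti-H2AX-d2 detection after 24 hr at room temperature; emissions 665 and 620 nm.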

[9] = qHTS assay to identify small molecule agonists of H2AX - cell viability counter screen (AID 1224847; calls by dose curve; note: nearly all actives have a fitted effect of over 30% in size; note: potency is the fitted concentration of half-maximal effect)
In short: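 CHO-K1 wt, 1000 cells/well, o/n 37C; cpds 15 conc, 3 h 37C, 0.76% DMSO; CellTiter-Glo, 30 min RT, luminescence.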

[10] = qHTS RealTime-Glo MT Cell Viability Assay in HepG2 cells - 24 hour (AID 1224867); note: nearly all actives have a fitted effect of over 50% in size; note: potency is the fitted concentration of half-maximal effect
In short: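 HepG2 cells were seeded at 600 cells/well together with NanoLuc luciferase and a cell-permeant prosubstrate, preincubated 5 h at 37 C/5% CO2, then pin-dosed with compounds in DMSO. Nonlytic luminescence from viable cells was read at each time point.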

[11] = qHTS RealTime-Glo MT Cell Viability Assay in HEK293 cells - 32 hour (AID 1224868); note: nearly all actives have a fitted effect of over 50% in size; note: potency is the fitted concentration of half-maximal effect
In short: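 HEK293 cells were seeded at 600 cells/well together with NanoLuc luciferase and cell-permeant prosubstrate, preincubated 5 h at 37 C/5% CO2, then given compound in DMSO by pintool. Luminescence from viable-cell prosubstrate reduction was read repeatedly over 40 h.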

[12] = A CellTox Green Cytotoxicity Assay to monitor cytotoxicity in HEK293 cells - 0 hour (AID 1224869); note: nearly all actives have a fitted effect of over 50% in size
In short: (§1)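 Read-out: fluorescence of a cell-impermeant cyanine dye staining DNA of dead cells, proportional to cytotoxicity. HEK293, 600 cells/well with reagent, compound (23 nL DMSO) added after 5 h; reads at 0, 8, 16, 24, 32, 40 h.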

[13] = qHTS RealTime-Glo MT Cell Viability Assay in HepG2 cells - 40 hour (AID 1224870); note: nearly all actives have a fitted effect of over 50% in size; note: potency is the fitted concentration of half-maximal effect
In short: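 HepG2 cells mixed with RealTime-Glo MT reagents (NanoLuc plus cell-permeant prosubstrate) were seeded at 600 cells/well, incubated 5 h at 37 C/5% CO2, then pinned with compounds in DMSO; nonlytic luminescence tracked viability during 40 h treatment.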

[14] = A CellTox Green Cytotoxicity Assay to monitor cytotoxicity in HEK293 cells - 40 hour (AID 1224871); note: nearly all actives have a fitted effect of over 45% in size; note: potency is the fitted concentration of half-maximal effect
In short: as §1

[15] = qHTS assay to identify small molecule antagonists of the estrogen related receptor signaling pathway with the pleiotropic PPARgamma coactivator (PGC) from Tox21 10K library - cell viability counter screen (AID 1224840; active = well fitted cell-killing curve with a large enough effect in the repeat runs, not every such curve was filed as active; note: nearly all actives have a fitted effect of over 40% in size; note: potency is the fitted concentration of half-maximal effect)
In short: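 Fluorescence read-out of CellTiter-Fluor viability reagent, added after cells had been exposed to compound in DMSO for 17.5 h at 37 C; 30 min development at 37 C/5% CO2. Cells: PGC/ERR line, 2,000/well.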

[16] = qHTS assay to identify small molecule agonists of the hypoxia (HIF-1) signaling pathway (AID 1224846; active = well fitted activation curve with a large enough effect in the signal ratio in the repeat runs, not every such curve was filed as active; the % refers to the signal ratio)
In short: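 Beta-lactamase FRET read-out (CCF4-AM substrate) from ME-180 cells carrying an HRE-driven bla reporter, after 17 hrs compound exposure at 37C/5% CO2. Cells were seeded at 2,000 per well in 0.5% dialyzed FBS medium and preincubated 5 hrs.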

[17] = qHTS assay to identify small molecule agonists of the estrogen related receptor signaling pathway with the pleiotropic PPARgamma coactivator (PGC) from Tox21 10K library (AID 1224842); note: nearly all actives have a fitted effect of over 15% in size
In short: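 PGC/ERR reporter cells (NTP line) were seeded 2,000 per well, rested 6 h at 37 C/5% CO2, then pin-dosed with compounds in DMSO for 18 h at 37 C; luciferase read by One-Glo luminescence after 30 min at room temperature.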

[18] = qHTS assay to identify small molecule antagonists of the estrogen related receptor (ERR) signaling pathway from Tox21 library (AID 1224848); note: nearly all actives have a fitted effect of over 50% in size; note: potency is the fitted concentration of half-maximal effect
In short: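 First, 2,000 ERR cells per well were plated and held 6 h at 37 C/5% CO2. Next, compounds in DMSO were pinned in and left 18 h at 37 C. Finally, ONE-Glo was added and luminescence read after 30 min at room temperature.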

[19] = qHTS assay to identify small molecule agonists of the estrogen related receptor (ERR) signaling pathway from Tox21 library (AID 1224849; calls by dose curve; note: nearly all actives have a fitted effect of over 15% in size); settings: ERR reporter cell line, ONE-Glo luciferase, 18 h; at 92.4 µM (top of the series) unless noted
In short: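 Luminescence readout (ONE-Glo, 30 min RT) after 18 h compound exposure at 37 C of NTP-supplied ERR reporter cells; cells were plated 6 h before compound addition by pin tool.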

Chain of Luciferin 4-monooxygenase (Photinus pyralis) (P08659 whole entry, looked up): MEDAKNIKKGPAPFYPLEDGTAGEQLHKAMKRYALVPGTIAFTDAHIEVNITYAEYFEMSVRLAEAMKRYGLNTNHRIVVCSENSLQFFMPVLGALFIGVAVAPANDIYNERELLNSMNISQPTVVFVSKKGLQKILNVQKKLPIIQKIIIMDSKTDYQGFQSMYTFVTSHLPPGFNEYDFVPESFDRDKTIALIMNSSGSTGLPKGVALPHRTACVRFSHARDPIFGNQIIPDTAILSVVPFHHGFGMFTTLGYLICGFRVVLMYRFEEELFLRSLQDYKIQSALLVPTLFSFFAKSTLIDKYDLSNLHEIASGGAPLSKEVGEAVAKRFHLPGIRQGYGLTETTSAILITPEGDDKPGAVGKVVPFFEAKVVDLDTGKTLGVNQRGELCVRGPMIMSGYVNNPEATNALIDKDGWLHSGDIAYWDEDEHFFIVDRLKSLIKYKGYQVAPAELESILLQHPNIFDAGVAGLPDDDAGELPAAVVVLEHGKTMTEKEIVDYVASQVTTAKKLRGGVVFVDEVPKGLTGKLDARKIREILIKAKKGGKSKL
Chain of Thyrotropin receptor (Homo sapiens) (P16473 whole entry, looked up): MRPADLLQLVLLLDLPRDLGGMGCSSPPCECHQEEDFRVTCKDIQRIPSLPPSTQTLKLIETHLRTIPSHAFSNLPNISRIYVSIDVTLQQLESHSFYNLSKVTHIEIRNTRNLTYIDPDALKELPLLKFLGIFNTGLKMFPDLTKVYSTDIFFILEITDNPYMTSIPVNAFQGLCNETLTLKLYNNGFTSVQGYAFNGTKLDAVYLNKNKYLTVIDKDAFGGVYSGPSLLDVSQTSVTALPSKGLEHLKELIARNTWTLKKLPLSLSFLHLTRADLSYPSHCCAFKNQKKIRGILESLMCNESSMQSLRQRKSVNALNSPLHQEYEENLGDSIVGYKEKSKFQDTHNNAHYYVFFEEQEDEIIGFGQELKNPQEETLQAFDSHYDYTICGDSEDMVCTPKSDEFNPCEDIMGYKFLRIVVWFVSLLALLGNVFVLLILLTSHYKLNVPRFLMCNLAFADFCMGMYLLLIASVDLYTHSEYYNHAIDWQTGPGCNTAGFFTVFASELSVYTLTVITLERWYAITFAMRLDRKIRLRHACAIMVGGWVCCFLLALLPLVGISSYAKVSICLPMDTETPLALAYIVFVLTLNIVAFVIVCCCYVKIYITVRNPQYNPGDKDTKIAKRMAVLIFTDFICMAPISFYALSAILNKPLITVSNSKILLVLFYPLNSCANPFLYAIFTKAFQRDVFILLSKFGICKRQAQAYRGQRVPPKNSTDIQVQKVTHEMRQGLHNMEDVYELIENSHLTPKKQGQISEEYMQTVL
Chain of Nuclear receptor subfamily 1 group I member 3 (Homo sapiens) (Q14994 whole entry, looked up): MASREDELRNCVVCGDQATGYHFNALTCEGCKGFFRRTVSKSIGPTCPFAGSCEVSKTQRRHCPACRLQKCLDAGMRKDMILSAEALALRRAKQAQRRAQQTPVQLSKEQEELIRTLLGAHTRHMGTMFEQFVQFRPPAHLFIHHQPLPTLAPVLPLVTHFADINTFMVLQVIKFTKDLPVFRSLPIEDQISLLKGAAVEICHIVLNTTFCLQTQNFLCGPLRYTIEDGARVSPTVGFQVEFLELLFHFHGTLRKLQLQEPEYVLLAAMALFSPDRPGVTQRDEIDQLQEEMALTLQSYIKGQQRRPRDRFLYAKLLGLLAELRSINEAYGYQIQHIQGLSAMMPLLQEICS

Structure (SMILES) | Potency [1] | Potency [2] | Potency [3] | Potency [4] | Potency [5] | Potency [6] | Potency [7] | Potency [8] | Potency [9] | Potency [10] | Potency [11] | Potency [12] | Potency [13] | Potency [14] | Potency [15] | Potency [16] | Potency [17] | Potency [18] | activity change, positive = activation [19]
O=S1OCC2C(CO1)C1(Cl)C(Cl)=C(Cl)C2(Cl)C1(Cl)Cl (stereo not given) | inactive | inactive | inactive | inactive | 30.7 µM (active) and 17.2 µM (active) | 4.33 µM (active) and 8.63 µM (active) | 48.9 µM (active) | 89.9 µM (active) and 101 µM (active) | 101 µM (active) and 89.7 µM (active) | 54.9 µM (active) | 21.9 µM (active) and 38.9 µM (active) | inactive | inactive | 49 µM (active) and 54.9 µM (active) |  |  |  |  | 
[Cl][Hg][c]1ccccc1 | 6.33 µM (active) | 6.86 µM (active) | 4.33 µM (active) | 3.86 µM (active) | inactive |  | 1.38 µM (active) | inactive | 7.13 µM (active) | 2.75 µM (active) | 1.1 µM (active) | inactive | 3.09 µM (active) | 1.23 µM (active) | 2.43 µM (active) |  |  |  | 
COc1ccc2c(c1OC)C(=O)O[C@@H]2[C@H]1c2cc3c(cc2CCN1C)OCO3 | inactive | 7.62 µM (active) | 7.62 µM (active) | inactive | inactive | inactive | inactive | inactive | inactive | inactive | inactive | inactive | inactive | inactive |  |  |  |  | 
c1csc(-c2ccc(-c3cccs3)s2)c1 | 2.52 µM (active) | inactive | inactive | inactive | 13.7 µM (active) |  | inactive |  | inactive | inactive | inactive | inactive | inactive | inactive | inactive |  |  |  | 
CCNc1nc(NC(C)C(C)C)nc(SC)n1 (stereo not given) | inactive | inactive | inactive | inactive | 48.6 µM (active) |  | inactive | inactive | inactive | inactive | inactive | inactive | inactive | inactive | inactive | inactive |  |  | 
[O]=[Cr][O][Cr]=[O] | inactive | inactive | inactive | inactive | inactive |  | inactive | inactive | inactive | inactive | inactive | inactive | inactive |  | inactive | inactive |  |  | 
CC[C@H](C)[C@H]1O[C@]2(C=C[C@@H]1C)C[C@@H]1C[C@@H](C/C=C(\C)[C@@H](O[C@H]3C[C@H](OC)[C@@H](O[C@H]4C[C@H](OC)[C@@H](NC)[C@H](C)O4)[C@H](C)O3)[C@@H](C)/C=C/C=C3\CO[C@@H]4[C@H](O)C(C)=C[C@@H](C(=O)O1)[C@]34O)O2 | inactive | 12.2 µM (active) | 9.69 µM (active) | 13.7 µM (active) | inactive |  | 21.9 µM (active) |  | 16 µM (active) | 9.77 µM (active) | 4.9 µM (active) |  | 9.77 µM (active) | 11 µM (active) | 6.86 µM (active) |  |  |  | 
Cc1cccc(Cc2cnc[nH]2)c1C | inactive | inactive | inactive | inactive | inactive | inactive | inactive |  | inactive | inactive | inactive |  | inactive | inactive | inactive |  |  |  | 
CNC(=O)CSP(=O)(OC)OC | inactive | inactive | inactive | inactive | inactive | inactive | inactive |  | inactive | inactive | inactive |  | inactive | inactive | inactive | inactive |  |  | 
CN/C(=N\[N+](=O)[O-])NCc1cnc(Cl)s1 | inactive | inactive | inactive | inactive | inactive |  | inactive | inactive | inactive | inactive | inactive | inactive | inactive | inactive | inactive | inactive |  |  | 
N#CCCl | inactive | inactive | inactive | inactive | inactive | inactive | inactive |  |  | inactive |  |  | inactive | inactive | inactive | inactive |  |  | 
O=C(N[C@H]1N=C(c2ccccc2F)c2cccc3c2N(CC3)C1=O)c1cc2ccccc2[nH]1 | inactive | inactive | inactive | inactive | inactive | inactive | inactive | inactive | inactive | inactive |  | inactive | inactive | inactive | inactive |  |  |  | 
C#CCC1=C(C)C(OC(=O)C2C(C=C(C)C)C2(C)C)CC1=O (stereo not given) | inactive | inactive | inactive | inactive | 60.7 µM (active) | 60.7 µM (active) | inactive | inactive |  | inactive |  | inactive | inactive | inactive |  | inactive | inactive | 48.2 µM (active) | 
Cc1cc(C2CC2)nc(Nc2ccccc2)n1 | 39.9 µM (active) | inactive | inactive | inactive | 54.5 µM (active) |  | inactive |  |  |  | 24.5 µM (active) |  | inactive |  |  | inactive |  | inactive | 13.7% (active)
CN(C)c1ccc(N)cc1 | 1.74 µM (active) | 59.6 µM (active) | 53.2 µM (active) | inactive | 9.45 µM (active) |  | inactive |  | 87.6 µM (active) |  |  | inactive | inactive |  | 26.6 µM (active) | inactive |  |  | 
Cc1ccc(C)c2ccccc12 | inactive | inactive | inactive | inactive | inactive |  | inactive | inactive | inactive | inactive |  | inactive | inactive | 38.9 µM (active) | inactive | inactive |  |  | 
